# ± gives the standard deviation of the averaged measurements.
# Tested on: AEK1 (Tb927.3.2440)
# Test: percent reduction in TR-FRET probe signal relative to DMSO control; higher = stronger displacement of ATP-site probe (binding)
# Details: 1 µM; incubation time 1 h
row,Compound,percent reduction in TR-FRET probe signal [%]
1,CNC(=O)c1cc(Oc2ccc(NC(=O)Nc3cc(C(C)(C)C)nn3-c3ccc4ncccc4c3)c(F)c2)ccn1 [DCC-2036 (Rebastinib)],21.5 ± 15
2,Cl.Cl.c1cc(-c2cnn3cc(-c4ccc(OCCN5CCCCC5)cc4)cnc23)ccn1 [Dorsomorphin 2HCl],-8.77 ± 4.9
3,CNC(=O)c1cc(Oc2ccc(NC(=O)Nc3ccc(Cl)c(C(F)(F)F)c3)cc2)ccn1 [Sorafenib],17.5 ± 6.7
4,O=C(NCCCNc1nc(Nc2cccc(NC(=O)N3CCCC3)c2)ncc1I)c1cccs1,-0.457 ± 1.2
5,Cc1cc(Nc2nc(N[C@@H](C)c3ncc(F)cn3)ncc2Cl)n[nH]1,56.5 ± 16
6,Cc1cc(Nc2ncc3c(n2)N(C)C(=O)N(c2cc(NC(=O)c4cccc(C(F)(F)F)c4)ccc2C)C3)n(C)n1,5.55 ± 14
7,C=CC(=O)Nc1cccc(Oc2nc(Nc3ccc(N4CCN(C)CC4)cc3)nc3ccsc23)c1,-10.3 ± 4.1
8,C[C@H](NC(=O)/C(C#N)=C/c1cccc(Br)n1)c1ccccc1,-10.8 ± 3.7
9,CCOc1cc(N2CCC(O)CC2)ccc1Nc1ncc2c(n1)N(C)c1ccccc1C(=O)N2C,-8.09 ± 7.7
10,CNC(=O)c1c(F)cccc1Nc1nc(Nc2cc3c(cc2OC)CCN3C(=O)CN(C)C)nc2[nH]ccc12,-0.577 ± 11
11,CCOc1ccn(-c2ccc(F)cc2)c(=O)c1C(=O)Nc1ccc(Oc2ccnc(N)c2Cl)c(F)c1,-0.77 ± 15
12,CCCS(=O)(=O)Nc1ccc(F)c(C(=O)c2c[nH]c3ncc(Cl)cc23)c1F,-8.04 ± 4.3
13,CN1CCN(S(=O)(=O)c2ccc(-c3cnc(N)c(C(=O)Nc4cccnc4)n3)cc2)CC1,-4.29 ± 6.5
14,COc1cc2ncc(-c3ccccc3)nc2cc1OC [Tyrphostin AG 1296],-3.11 ± 5.3
15,Cl.Cl.O=S(=O)(NCCNC/C=C/c1ccc(Br)cc1)c1cccc2cnccc12,9.74 ± 13
16,COc1cc2nccc(Oc3ccc(NC(=O)NC4CC4)c(Cl)c3)c2cc1C(N)=O [Lenvatinib (E7080)],1.41 ± 13
17,COc1ccc(-c2nc(N3CCOCC3)c3sc(CN(C)c4ncc(C(=O)NO)cn4)cc3n2)cn1,-2.41 ± 5.7

row,Compound,percent reduction in TR-FRET probe signal [%]
1,Cl.Cl.Fc1cc(-c2cccc3ncc(-c4cnn(C5CCNCC5)c4)nc23)cc(F)c1CN1CCOCC1,10.7 ± 13
2,CS(=O)(=O)O.N#CC1(c2ccc(NC(=O)c3cccnc3NCc3ccncc3)cc2)CCCC1 [Apatinib],-2.66 ± 9.6
3,CN(c1ncccc1CNc1nc(Nc2ccc3c(c2)CC(=O)N3)ncc1C(F)(F)F)S(C)(=O)=O.O=S(=O)(O)c1ccccc1,37.1 ± 14
4,Cc1cc2c(F)c(Oc3ncnn4cc(OC[C@@H](C)OC(=O)[C@H](C)N)c(C)c34)ccc2[nH]1,8.47 ± 14
5,CN(C)CCCn1cc(C2=C(c3c[nH]c4ccccc34)C(=O)NC2=O)c2ccccc21,8.74 ± 7.2
6,CN1CCN(Cc2ccc(-c3cnc4[nH]cc(-c5ccc6[nH]ccc6c5)c4c3)cc2)CC1,11.2 ± 7.5
7,COc1ccc(CNC(=O)Nc2ncc([N+](=O)[O-])s2)cc1,-3.27 ± 4.3
8,CCCCCCCCCCCCCCCc1cccc(O)c1C(=O)O [Anacardic Acid],19.2 ± 19
9,CN1CCN(c2ccc(C(=O)Nc3n[nH]c4ccc(Cc5cc(F)cc(F)c5)cc34)c(NC3CCOCC3)c2)CC1 [Entrectinib (RXDX-101)],-3.42 ± 2.4
10,COc1cc2ncnc(Nc3cccc(Cl)c3)c2cc1OC [AG-1478 (Tyrphostin AG-1478)],0.453 ± 6.3
11,C#Cc1cccc(Nc2ncnc3cc(OCCOC)c(OCCO)cc23)c1.Cl,-0.453 ± 12
12,COc1ncc(-c2cc(-c3ncc(CN4C[C@@H](C)O[C@@H](C)C4)o3)c3cn[nH]c3c2)cc1NS(C)(=O)=O,-2.16 ± 6.2
13,Cn1sc(=O)n(Cc2ccccc2)c1=O,-18.6 ± 15
14,COc1cc2ncnc(Nc3ccc(F)c(Cl)c3)c2cc1OCCCN1CCOCC1 [Gefitinib (ZD1839)],5.46 ± 21
15,Cc1c(Cn2c(C)nc3c(C(=O)O)cc(N4CCOCC4)cc32)cccc1C(F)(F)F,1.17 ± 7.4
16,C=CC(=O)Nc1cc(Nc2nccc(-c3cn(C)c4ccccc34)n2)c(OC)cc1N(C)CCN(C)C,-8.86 ± 8.3

# — the supplement of paper PMC10720658
